Screens from PubChem.
NIH3T3 tox: kills NIH 3T3 cells; NIH 3T3 viability, CellTiter-Glo ATP luminescence, 48-72 h; Potency, µM (series often up to 96.7 µM), for inactives: at the top dose activity change, negative = cytotoxicity, hits mostly inhibitors; actives 4.3% (n = 94,000); AID 1345082; note: nearly all actives have a fitted effect of over 55% in size
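Cytotoxicity was measured by CellTiter-Glo ATP luminescence after 48 or 72 h compound exposure at 37 °C. Mouse NIH 3T3 fibroblasts were seeded at 400 cells/well and dosed by 23 nL pin transfer.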
GPT2 inh: inhibitors of human GPT2 alanine aminotransferase | Potency, µM (highest dose often 57.7 µM), for inactives: at the top dose activity change, negative = inhibition, hits mostly inhibitors | AID 1671188 | Recombinant GPT2, coupled pyruvate oxidase/HRP Amplex Red fluorescence | actives 0.25% (n = 100,000); note: nearly all actives have a fitted effect of over 60% in size
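GPT2 10ng/uL, a-KG 250uM, L-Ala 2mM, HEPES pH7.5 + 0.0001% Tween; 30 min RT. Then Amplex mix (PO/HRP/ThPP), 30 min RT dark, fluorescence. AOA 50uM used as positive control.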
FLuc inh: Photinus pyralis luciferase inhibition. AID 1347043. actives 2.5% (n = 76,000). Potency, µM (highest dose often 115 µM), actives largely listed as inhibitors. purified P. pyralis luciferase, luminescence, biochemical. P08659; note: nearly all actives have a fitted effect of over 65% in size
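FLuc 10nM, D-luciferin 10uM, ATP 10uM, Mg acetate 10mM, Tris acetate pH 7.5, Tween/BSA; cpd qHTS; enzyme added last; CCD luminescence.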
HEK293 tox: HEK 293 cell cytotoxicity; HEK 293 viability, ATP luminescence (CellTiter-Glo), 48-72 h; Potency, µM (highest dose often 115 µM), for inactives: top-dose activity change, negative = cytotoxicity, hits mostly inhibitors; actives 6.6% (n = 94,000); AID 1345083; note: nearly all actives have a fitted effect of over 60% in size
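Pintool-delivered compounds were incubated with HEK 293 cells (250 cells/well) at 37 degree Celsius for 48 or 72 hr. ATP-dependent luminescence (CellTiter-Glo) then reported remaining viable cells.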
hNpr1 antagonist: blocks ANP-stimulated signaling of human Npr1 receptor | P16066 | HEK293 hNpr1 GloSensor cGMP, ANP-stimulated luminescence | Potency, µM (top dose mostly 46.3 µM), for the others: at the top dose activity change, negative = inhibition, usual class: inhibitors | actives 1.6% (n = 76,000); calls by dose curve; note: nearly all actives have a fitted effect of over 60% in size
Target sequence (P16066 whole entry, looked up): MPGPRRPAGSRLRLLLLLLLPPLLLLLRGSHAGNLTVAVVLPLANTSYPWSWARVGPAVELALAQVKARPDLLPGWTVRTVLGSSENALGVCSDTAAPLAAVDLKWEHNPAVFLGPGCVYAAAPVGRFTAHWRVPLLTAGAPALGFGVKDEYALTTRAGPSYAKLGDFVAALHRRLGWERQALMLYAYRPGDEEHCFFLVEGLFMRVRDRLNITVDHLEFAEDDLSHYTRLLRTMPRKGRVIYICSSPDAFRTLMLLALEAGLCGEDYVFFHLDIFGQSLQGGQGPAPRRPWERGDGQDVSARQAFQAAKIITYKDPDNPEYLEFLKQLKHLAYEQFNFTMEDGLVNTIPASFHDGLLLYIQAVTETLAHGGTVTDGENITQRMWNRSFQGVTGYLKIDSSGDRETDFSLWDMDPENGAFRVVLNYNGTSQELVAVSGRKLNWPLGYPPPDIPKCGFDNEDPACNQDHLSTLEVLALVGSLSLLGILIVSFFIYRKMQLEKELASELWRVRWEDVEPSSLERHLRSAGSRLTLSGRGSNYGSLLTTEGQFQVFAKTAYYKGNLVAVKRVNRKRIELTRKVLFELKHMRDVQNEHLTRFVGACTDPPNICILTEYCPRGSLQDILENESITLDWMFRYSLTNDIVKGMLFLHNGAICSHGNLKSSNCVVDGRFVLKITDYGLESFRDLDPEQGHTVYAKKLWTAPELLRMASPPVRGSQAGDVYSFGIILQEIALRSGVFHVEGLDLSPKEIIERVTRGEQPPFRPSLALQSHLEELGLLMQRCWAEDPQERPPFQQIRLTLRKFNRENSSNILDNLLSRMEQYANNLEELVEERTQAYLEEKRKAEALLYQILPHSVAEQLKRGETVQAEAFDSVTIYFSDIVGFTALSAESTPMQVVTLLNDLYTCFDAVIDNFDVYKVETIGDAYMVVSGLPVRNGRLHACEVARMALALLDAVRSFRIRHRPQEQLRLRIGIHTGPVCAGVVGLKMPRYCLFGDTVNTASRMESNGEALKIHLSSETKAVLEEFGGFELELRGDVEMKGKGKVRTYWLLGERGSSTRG
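HEK293 cells stably expressing human Npr1 and cGMP GloSensor pGS-40F, loaded 2 h with 2% GloSensor reagent, given compound 30 min at room temperature. Luminescence read before and 20 min after 0.1 nM hNppA.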
* hit, by the source's call; i = inactive; ? = inconclusive; . = no result given; [ ] = dose if it differs, or a comment. Only some compounds are listed: those with a hit (about 10% of all), similar ones and a draw of the others. Unless noted, calls come from the whole dose curve; as a rule, active = well fitted curve in the direction sought with a large enough effect; inconclusive = small, poorly fitted or top-dose-only effect, or another doubt; inactive = no such curve, though single readings can be large; an effect the other way counts as inactive or inconclusive. % is set by controls: 0 for no effect and ±100 for the full control effect; potency is the fitted concentration of half-maximal effect.

SMILES	NIH3T3 tox	GPT2 inh	FLuc inh	HEK293 tox	hNpr1 antagonist
COc1ccc(-c2nc(N3CCOCC3)cc3c2CN(Cc2ccccc2)C3=O)cc1	?	-8%[88.5 µM]	?	?	-22%[70.6 µM]
COc1ccc(O[C@H]2COCCN(S(=O)(=O)c3ccc(OC)cc3)C2)cc1	?	-10%[88.5 µM]	i	?	-1%[70.6 µM]
COc1ccc(Nc2ccc3nnc(-c4ccccn4)n3n2)cc1	?	-8%[88.5 µM]	i	71µM*	-23%[70.6 µM]
COc1ccccc1C(=O)N1CCC2(CC1)COc1ccccc1[S+](=O)([O-])N2	-18%	-6%	.	0%	.
COc1cc(NC(=O)N2C[C@@H]3C[C@H](C2)c2ccc(NC(=O)c4ccc(F)cc4)c(=O)n2C3)cc(OC)c1	?	1%	i	1%	7%
COc1ccc([C@H]2C[C@@H](O)[C@@H](O)[C@@H]2NS(C)(=O)=O)cc1	-14%[174 µM]	i	i	-12%[172 µM]	-4%[70.6 µM]
O=C(Cc1cccc(Cl)c1)NC1CCN(Cc2ccc(-c3ccsc3)cc2)C1 (configuration not stated)	8.9µM*	.	.	?	.
O=C(Cc1ccc(N(Cc2ccc(F)cc2)C(=O)c2ccco2)cc1)Nc1ccc(F)cc1	32µM*	i	i	?	-3%
Cc1ccccc1NC(=O)Cn1c(C)cc2nc3n(c(=O)c21)CCCCC3	-9%	3%	i	-10%	0%
O=C(Cc1ccccc1F)N1CCOc2ccc(CN3CCc4ccccc4C3)cc2C1	-28%	1%	i	45µM*	-29%
CCN(C(=O)CCC(=O)N1CCC(CCOc2ccccc2F)C1)c1ccccc1 (configuration not stated)	?	i	.	?	.
O=C(NC1CCCC1)N1CCCC(Cc2nncn2Cc2ccccc2)C1 (configuration not stated)	-12%	i	i	i	1%
CC(=O)NC(C)c1nnc2n1CCN(C(=O)c1ccc(C(F)(F)F)cc1)C2 (configuration not stated)	-1%	.	.	-12%	.
Cc1cc(C(=O)N2CCCN(c3ccnc4ccnn34)CC2)ccc1Cl	?	i	.	45µM*	.
CC(C)CNC(=O)c1cc2n(n1)CC(c1ccc3c(c1)OCO3)OC2 (configuration not stated)	40µM*	i	i	45µM*	-3%
O=C(Nc1ccc(Cl)cc1)N1CCCC(c2nn(-c3ccccn3)c(=O)[nH]2)C1 (configuration not stated)	35µM*	i	.	40µM*	.
COc1ccc(NC(=O)Cc2c[nH]c3ncc(-c4cnn(C)c4)cc23)cn1	50µM*	i	i	-9%[172 µM]	-1%[70.6 µM]
O=C(C[C@@H]1CCNC[C@@H]1Cc1cc(-c2ccc(F)cc2)on1)N1CCC(Cc2ccccc2)CC1	20µM*	-3%	i	32µM*	1%
COc1ccc(Cn2c3c(c(=O)n2Cc2ccccc2)CCN(C(=O)c2ccnn2C)C3)cc1	35µM*	4%	i	3%	-1%
C[C@H]1CCCN1C(=O)c1nnc(COc2ccc(C#N)cc2)n1-c1cccnc1	40µM*	i	i	?	-4%[70.6 µM]
COc1ccccc1-c1cc(C(=O)NCCc2ccc(Cl)cc2)nn2cccc12	-19%	-3%	.	-24%	.
COc1ccc(-c2cc(C[C@@H]3CC[C@@H]4OC(=O)NC[C@H]4O3)no2)cc1	?	4%[88.5 µM]	?	100µM*	3%[70.6 µM]
O=C(c1ccccc1)N1CCC2(CC1)CCN(CCc1ccccc1)c1ccccc1O2	?	i	i	40µM*	-6%
CN1CCN(c2cc(=O)c3ccnc(-c4ccc(Cl)cc4)c3o2)CC1	?	-13%[88.5 µM]	i	-6%[172 µM]	-13%[70.6 µM]
Cc1nn(-c2ccccc2)c2c1C(C(C)C)N(C1CCN(C(=O)N3CCOCC3)C1)C2=O (configuration not stated)	?	.	.	79µM*	.
SMILES	NIH3T3 tox	GPT2 inh	FLuc inh	HEK293 tox	hNpr1 antagonist
O=C(NC1CCN(c2ccnc3ccnn23)CC1)C1CCCC1	-10%[138 µM]	i	.	-18%[172 µM]	.
CC(C)C1CN(C(=O)c2n[nH]c3c2CCC3)CCC(=O)N1CC1CC1 (configuration not stated)	-23%	i	i	-7%	5%
N#Cc1ccc(C(=O)N2CCC(n3cc(-c4nc(-c5ccccc5)no4)nn3)CC2)cc1	?	i	?	?	0%
O=C(NCCc1ccccc1)C1c2ccccc2C(=O)N(Cc2ccccc2)C12CCCC2 (configuration not stated)	32µM*	i	i	40µM*	-12%
O=C(Nc1cc(F)cc(F)c1)N1CCCC2(C1)Nc1cccnc1NC2=NC1CCCC1 (configuration not stated)	?	-26%	i	40µM*	-24%
Clc1ccc(-c2cnc([C@@H]3COCCN3Cc3cnc[nH]3)[nH]2)cc1	-18%[138 µM]	1%[88.5 µM]	i	-22%[172 µM]	3%[70.6 µM]
COc1ccc(C2Cn3cnc(C(=O)N4CCC(C(=O)Nc5ccc(F)c(F)c5)CC4)c3CO2)cc1 (configuration not stated)	-5%	-8%	i	-2%	-12%
COc1ncccc1-c1cnc2[nH]cc(CC(=O)Nc3nc(C)cs3)c2c1	32µM*	i	i	35µM*	?
O=C1CCCN1CCN1CCOc2c(O)cc(-c3csc4ccccc34)cc2C1	?	4%	i	45µM*	2%
COc1ccccc1-c1ccc(CN2CCCCC2C(=O)NCc2ccc(F)cc2F)cc1 (configuration not stated)	?	.	.	20µM*	.
CN(C)Cc1cn([C@H]2CO[C@H]3[C@@H]2OC[C@H]3OC(=O)Nc2ccc(C(C)(C)C)cc2)nn1	?	4%[88.5 µM]	71µM*	?	-2%[70.6 µM]
CC1(C(=O)NCc2ccc(F)cc2)CCCc2cnc(Nc3cccnc3)nc21 (configuration not stated)	?	1%[88.5 µM]	i	-16%[172 µM]	-9%[70.6 µM]
Cn1ncc2c(C(=O)Nc3ccc(F)cc3)cc(-c3ccccc3C(F)(F)F)nc21	?	.	.	28µM*	.
CCOC(=O)[C@H]1C[C@]2(CCCCN(CCOC(C)=O)C2=O)N(C(=O)OCC)[C@H]1c1ccco1	-22%	.	.	?	.
Cn1ncc2c(C(=O)NCCc3ccc(Cl)cc3)cc(-c3ccccc3C(F)(F)F)nc21	32µM*	.	.	40µM*	.
Cc1ccc(-c2[nH]ncc2CN2CCc3nc(N4CCN(C)CC4)[nH]c(=O)c3CC2)cc1	i	-13%	i	5%	0%
O=C(NCc1cccc(F)c1)C1CCCCN1Cc1ccc(-c2ccsc2)cc1 (configuration not stated)	28µM*	-14%	.	40µM*	.
COc1ccc(-c2cc(C[C@@H]3CC[C@H](O)[C@@H](CN(Cc4cccc(OC)c4)Cc4cccc(OC)c4)O3)no2)cc1	?	?	?	?	11µM*
O=C1CO[C@H]2CCN(Cc3c[nH]c4ccccc34)CC[C@@H]2N1Cc1ccccc1	89µM*	-9%[88.5 µM]	i	?	-4%[70.6 µM]
CC(C)Cn1ccc2c(NC(=O)C[C@H]3NC(=O)c4ccccc4NC3=O)cccc21	28µM*	i	i	?	-13%
